Legend:
Type in all cases: functional
Plasmodium falciparum [1] = assay: GSK_TCMDC: Inhibition of Plasmodium falciparum 3D7 in whole red blood cells, using parasite LDH activity as an index of growth. Test compounds present at 2uM
Plasmodium falciparum [2] = assay: GSK_TCMDC: Inhibition of Plasmodium falciparum Dd2 in whole red blood cells, using parasite LDH activity as an index of growth. Test compounds present at 2uM
HepG2 = assay: GSK_TCMDC: Percent inhibition of human HepG2 cell line. Test compounds present at 10uM.

Row | Structure (SMILES) | Inhibition (Plasmodium falciparum [1]) [%] | Inhibition (Plasmodium falciparum [2]) [%] | Inhibition (HepG2) [%]
1 | CCCCCc1cnc2nc(N)nc(N)c2c1C.Cl | 96 | 23 | 64
2 | CC(=O)O.Cc1cc(F)ccc1[C@H]1CNCCN1C(=O)N(C)[C@@H](C)c1cc(C(F)(F)F)cc(C(F)(F)F)c1 | 100 | 99 | 20
3 | O=C(O)/C=C\C(=O)O.O=c1c2sc(-c3ccc(Cl)cc3)cc2ncn1Cc1ccc(OCCN2CCCC2)c2ccccc12 | 100 | 81 | 38
4 | COc1cc2nc(N3CCC(CNCc4ccc(-c5ccc(C(F)(F)F)cc5)cc4)CC3)nc(N)c2cc1OC | 99 | 100 | 99
5 | O=C(NC1CCCC1)c1ccc(N2CCC(NCc3cc4cc(Cl)ccc4[nH]3)CC2)cc1 | 91 | 0 | 21
6 | CC(C)(C)NC(=O)C(c1ccc(F)cc1)N(C(=O)c1ccc(CN2CCOCC2)o1)c1ccc(C2CCCCC2)cc1 (stereo unspecified) | 87 | 68 | 0
7 | C=CCn1c(Sc2ccc(C#N)c([N+](=O)[O-])c2)nnc1-c1cccc(Cl)c1 | 97 | 54 | 41
8 | Cn1nccc1C(=O)NCCNCc1cccc(-c2ccc(-c3nc4cc(C(F)(F)F)ccc4[nH]3)s2)c1.O=C(O)C(F)(F)F | 100 | 99 | 36
9 | Cc1cc(C2CCN(CCCCNC(=O)c3ccc(NC(=O)c4ccc(Cl)cc4)cc3)CC2)c(C)cc1OCc1nccn1C.Cl | 100 | 98 | 18
10 | COc1ccc(C2c3cc(OC)c(OC)cc3C(=NO)C2C)cc1OC (stereo unspecified) | 90 | 6 | 20
11 | COCCCNc1sc(S(=O)(=O)c2ccccc2)nc1S(=O)(=O)c1ccc(Cl)cc1 | 95 | 87 | 0
12 | CN(C)CCOc1cccc(-c2cnc(N)c(-c3nc4cc(S(C)(=O)=O)ccc4[nH]3)c2)c1.O=C(O)C(F)(F)F | 100 | 82 | 39
13 | O=C(NC1CCCCC1)N(Cc1ccccc1-c1ccc(CNCCc2ccccc2)cc1)C1CCN(Cc2ccccc2)CC1.O=C(O)C(F)(F)F | 90 | 92 | 96
14 | O=C(Nc1ccc(Cl)cc1C(=O)Nc1cccc(F)c1)c1ccc([N+](=O)[O-])cc1 | 89 | 54 | 10
15 | O=C(Nc1ccc(-c2ccccc2)c(OCCN2CCNCC2)c1)c1ccc(-c2ccc(Cl)cc2)cc1 | 96 | 31 | 92
16 | CN1CCN(CCCN(Cc2ccc(-c3cccc(CNCc4ccc5c(c4)OCO5)c3)cc2)C(=O)NC2CCCCC2)CC1.O=C(O)C(F)(F)F | 95 | 92 | 31
17 | CC(C)NCc1ccc(-c2ccc(CN3CCCC(c4ccccc4)C3)cc2)c(C(=O)NC2Cc3ccccc3C2)c1.O=C(O)C(F)(F)F (stereo unspecified) | 96 | 64 | 41
18 | Cc1cccc(C)c1/N=C1\NC(=S)N(c2cccc(Cl)c2)C12CCC(C(C)(C)C)CC2 (stereo unspecified) | 87 | 53 | 4
19 | CC1CC(C)CN(CC(O)CNC(=O)Nc2ccc(Br)cc2)C1.O=C(O)C(F)(F)F (stereo unspecified) | 94 | 44 | 13
20 | N=C(N)Nc1nc(-c2cccc(NC(=O)NCC(c3ccccc3)c3ccccc3)c2)cs1 | 100 | 87 | 0
21 | Cl.N#Cc1ccc2c(c1)CCN(CCC1CCC(NC(=O)/C=C/c3ccc4ccccc4c3)CC1)CC2 (stereo unspecified) | 97 | 12 | 20
22 | O=C(O)C(F)(F)F.O=c1[nH]ccc2nc(N[C@@H]3CCNC3)nc(Nc3cc(Cl)cc(Cl)c3)c12 | 100 | 99 | 99
23 | Br.CCCc1cc(C)ccc1OCCCON1C(N)=NC(N)=NC1(C)C | 97 | 97 | 64
24 | CC(C)Oc1ccc2c(c1)OC(c1ccccc1)(C(F)(F)F)NC2=O (stereo unspecified) | 100 | 98 | 0
25 | N#Cc1ccc(N(CCOc2ccc3c(c2)CCC(=O)N3)Cc2ccccc2C(F)(F)F)cc1C(F)(F)F | 98 | 64 | 19
26 | CC1CN(c2ccc(NC(=O)c3ccc(F)cc3)cc2)CCN1Cc1cccc(F)c1.O=C(O)C(F)(F)F (stereo unspecified) | 81 | 76 | 11
27 | COc1cc2nc(NCCc3ccccc3)nc(NCc3cnn(C)c3C)c2cc1OC | 99 | 94 | 13

Source: ChEMBL document CHEMBL1157539, “Thousands of chemical starting points for antimalarial lead identification” (Nature, 2010)
